# Values joined by “and” are separate entries in the source; they are usually repeats but may differ in a detail not shown here. Equal values may be shown once. Results filed as inconclusive are left out. Active and inactive are the calls of the source. Calls follow the shape of the dose curve; as a rule, active = well fitted cell-killing curve with a large enough effect in the repeat runs; inconclusive = weak or mixed curves, or effect the other way; inactive = no such curve, though single readings can be large or run the other way.
# Experiment: qHTS assay for identifying genotoxic compounds that show differential cytotoxicity against isogenic chicken DT40 cell lines with known DNA damage response pathways - Rev3 mutant cell line (AID 743014); also: nearly all actives have a fitted effect of over 55% in size
# Conditions: chicken DT40 Rev3-/- viability, CellTiter-Glo, 40 h; series mostly up to 68.4 µM
# Text: National Center for Advancing Translational Sciences [NCATS]
# NIH Chemical Genomics Center [NCGC]
# U.S. Environmental Protection Agency [EPA]
# National Institutes of Environmental Health Sciences [NIEHS]
# National Toxicology Program [NTP]
# U.S. Food and Drug Administration [FDA]
# DNA repair pathways play a critical role in cellular homeostasis by repairing DNA damage induced by endogenous processes and xenobiotics. Isogenic chicken DT40 cell lines deficient in different DNA repair pathways can be used to identify genotoxic compounds and aid in characterizing the nature of the DNA damage induced. Two DNA repair-deficient cell lines with disrupted genes, Rad54/Ku70 or Rev3, were used to screen the Tox21 10K compound library. Possible genotoxicity was based on the presence of a significant increase in cytotoxicity in one or more of the DNA repair-deficient cell lines compared to that observed in the parental DNA repair-proficient cell line. CellTiter Glo viability assay (Promega, Madison, WI) was used to measure cell viability in these cells after compound treatment. This assay includes the data from the Rev3 mutant cell line.
# Tox21 Assay Protocol Summary:
# 300 DT40 mutant cells in 5 uL/well were dispensed into white, solid-bottom 1536-well plates using a Multidrop Combi (ThermoFisher Scientific, Waltham, MA) dispenser. After the assay plates were incubated at 37 C/5% CO2 for approximately 0.5 hour, 23 nL of compounds dissolved in DMSO, positive controls or DMSO only was transferred into the assay plate by a pintool work station (Kalypsys, San Diego, CA). The assay plates were incubated at 37 C/5% CO2 for 40 hours. After 5 uL per well of CellTiter-Glo reagent was added into each well of the assay plates, the plates were incubated for 30 min at room temperature and the luminescence intensity of the plates was measured using a ViewLux (PerkinElmer, Shelton, CT) plate reader.
# Potency is read from the fitted curve at half-maximal effect.
row,SMILES,Potency
1,Cc1c(-c2ccc(O)cc2)n(Cc2ccc(OCCN3CCCCCC3)cc2)c2ccc(O)cc12,13.3 µM (active)
2,CCN(CC)CCCN(c1ccccc1)C1Cc2ccccc2C1,0.944 µM (active)
3,C=C(C)C(=O)OCCC[Si](Cl)(Cl)Cl,inactive
4,CC1=C(/C=C/C(C)=C/C=C/C(C)=C/C(=O)Nc2ccc(O)cc2)C(C)(C)CCC1,13.3 µM (active) and 9.94 µM (active)
5,NC1(c2ccc(-c3nc4ccn5c(=O)[nH]nc5c4cc3-c3ccccc3)cc2)CCC1,5.31 µM (active)
6,N[C@@H](CSSC[C@H](N)C(=O)O)C(=O)O,inactive
7,CCN(CC)CCSC(=O)C(c1ccccc1)c1ccccc1,inactive
8,C=CC(=O)OCCC#N,inactive
9,CC(COC(=O)c1ccccc1)OC(=O)c1ccccc1 (stereo not given),inactive
10,O=C(O)c1cccc(Cl)n1,61.1 µM (active)
11,CCO[Si](CCCSSSSCCC[Si](OCC)(OCC)OCC)(OCC)OCC,61.2 µM (active)
12,CCCCCCCOC(=O)c1ccc(O)cc1,43.3 µM (active)
13,CCCCCCOc1ccc(O)cc1,5.45 µM (active)
14,NC(=O)c1nc(-c2cccc(-c3cc(F)ccc3OCC(F)(F)C(F)(F)F)c2)n[nH]1,24.3 µM (active)
15,CC=O,0.057 µM (active)
16,CC(C)=C1CC[C@@H](C)CC1=O,inactive
17,C[Si](C)(C)Cl,inactive
18,CCC(=O)OCCc1ccccc1,23.3 µM (active)
19,Clc1ccccc1CN1CCc2sccc2C1,21.1 µM (active)
20,COC(=O)CC#N,inactive

row,SMILES,Potency
1,CC1=C(/C=C/C(C)=C/C=C/C(C)=C\C=O)C(C)(C)CCC1,14.5 µM (active)
2,Brc1ccccc1-c1ccccc1,41 µM (active)
3,CCc1ccc(O)c(C(C)(C)C)c1,30.6 µM (active)
4,COc1cc(C(C)C)c2c(c1)S(=O)(=O)N(COc1cc(=O)n3cccc(OCCN4CCCCC4)c3n1)C2=O,16.4 µM (active)
5,CCN(CC)c1ccc(N)cc1,4.45 µM (active)
6,O=C1c2c(O)ccc(O)c2C(=O)c2c(NCCNCCO)ccc(NCCNCCO)c21,0.0101 µM (active)
7,O=C1NCCN1CCN1CCC(c2cn(-c3ccc(F)cc3)c3ccc(Cl)cc23)CC1,1.88 µM (active) and 2.37 µM (active)
8,CCC(C)c1cc([N+](=O)[O-])cc([N+](=O)[O-])c1OC(=O)OC(C)C (stereo not given),48.6 µM (active)
9,O=C1OC(=O)c2cccc3cccc1c23,15.5 µM (active)
10,CC(C(O)c1ccccc1)N(C)CCOC(c1ccccc1)c1ccccc1 (stereo not given),8.41 µM (active)
11,Cc1ccc2ccc3cccc4ccc1c2c34,inactive
12,CCCCCCCCCCCCCC[n+]1ccccc1,0.077 µM (active)
13,CN(C)CCCN1c2ccccc2Sc2ccc(C(F)(F)F)cc21,8.41 µM (active)
14,CNC(=O)c1cc(Oc2ccc(NC(=O)Nc3ccc(Cl)c(C(F)(F)F)c3)cc2)ccn1,5.31 µM (active)
15,CCCCCCC(C)Nc1ccc(Nc2ccccc2)cc1 (stereo not given),15.4 µM (active)
16,O=C(Nc1ccc(Cl)cc1)Nc1ccc(Cl)c(C(F)(F)F)c1,5.31 µM (active)
17,COc1ccccc1OCCNCC(O)COc1cccc2[nH]c3ccccc3c12 (stereo not given),29.8 µM (active)
18,C=C[C@](C)(O)CC[C@@H]1[C@@]2(C)CCCC(C)(C)[C@@H]2CC[C@@]1(C)O,19.3 µM (active)
19,CCCCNc1c(C(=O)OCC)c(C)nc2c1cnn2CC,23.7 µM (active)
20,Nc1ccc2cc3ccc(N)cc3nc2c1,2.98 µM (active) and 2.73 µM (active)

# — PubChem BioAssay (Tox21)
